Assay results from PubChem BioAssay (NCATS).
Active and inactive are the calls of the source. Unless noted, calls come from the whole dose curve.

Target: Glucocorticoid receptor (Homo sapiens) (UniProt P04150)
Assay: GR-GFP Redistribution (AID 450;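 active = compounds whose dose series gives a full or clear partial fitted curve of increased nuclear translocation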)
Conditions: U2OS GR-GFP nuclear translocation, laser cytometry, 2 h
Potency is the fitted concentration of half-maximal effect.

Sequence of Glucocorticoid receptor (Homo sapiens) (P04150 whole entry, looked up): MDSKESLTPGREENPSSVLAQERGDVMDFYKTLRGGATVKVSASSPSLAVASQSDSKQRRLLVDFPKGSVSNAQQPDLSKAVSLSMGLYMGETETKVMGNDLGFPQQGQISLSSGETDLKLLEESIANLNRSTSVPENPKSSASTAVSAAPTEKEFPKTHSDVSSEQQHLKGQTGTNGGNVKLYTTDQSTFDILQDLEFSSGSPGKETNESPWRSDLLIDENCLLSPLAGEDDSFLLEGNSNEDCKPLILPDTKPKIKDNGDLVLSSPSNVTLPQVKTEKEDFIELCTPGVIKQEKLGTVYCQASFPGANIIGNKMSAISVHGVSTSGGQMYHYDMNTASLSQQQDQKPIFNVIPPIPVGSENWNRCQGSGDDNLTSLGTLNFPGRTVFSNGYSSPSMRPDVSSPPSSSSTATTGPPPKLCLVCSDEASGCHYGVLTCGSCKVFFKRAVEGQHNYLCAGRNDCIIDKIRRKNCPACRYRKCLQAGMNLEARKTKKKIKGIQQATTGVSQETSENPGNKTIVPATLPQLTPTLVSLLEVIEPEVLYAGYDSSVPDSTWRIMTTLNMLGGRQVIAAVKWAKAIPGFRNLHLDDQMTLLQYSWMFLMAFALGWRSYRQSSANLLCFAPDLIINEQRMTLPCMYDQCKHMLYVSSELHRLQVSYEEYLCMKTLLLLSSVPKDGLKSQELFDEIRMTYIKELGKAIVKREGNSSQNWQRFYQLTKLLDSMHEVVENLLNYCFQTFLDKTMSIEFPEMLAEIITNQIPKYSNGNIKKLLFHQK

Potency, inactive:
CCNc1ncc2nc(-c3cn(C)c4ccccc34)c(=O)n(Cc3ccc(F)cc3)c2n1 > 9.22 µM
COc1cccc(-c2nccc(NCc3cccnc3)n2)c1 > 46 µM
CN(C)c1ncc2nc(-c3cccs3)c(=O)n(-c3ccccc3)c2n1 > 9.22 µM
COc1ccc(-c2nc3cnc(OC)nc3n(C)c2=O)cc1 > 9.22 µM
COc1ncc2nc(-c3cccs3)c(=O)n(Cc3ccc(F)cc3)c2n1 > 9.22 µM
COc1cccc(Cn2c(=O)cnc3cnc(OC)nc32)c1 > 9.22 µM
COCCn1c(=O)c(-c2cccs2)nc2cnc(OC)nc21 > 9.22 µM
COc1ccc(CNc2ccnc(-c3c(C)noc3C)n2)c(OC)c1 > 46 µM
COc1cccc(Cn2c(=O)cnc3cnc(OCc4ccccc4)nc32)c1 > 9.22 µM
Cc1cnc(CNc2ncnc3ccc(-c4ccc5c(c4)OCO5)cc23)cn1 > 46 µM
CNc1nc(-c2c(C)noc2C)nc2ccccc12 > 46 µM
N#Cc1cccc(-c2nccc(NCc3ccccc3)n2)c1 > 46 µM
COc1cccc(Cn2c(=O)c(-c3cccs3)nc3cnc(OCc4ccccc4)nc32)c1 > 9.22 µM
c1ccc(CNc2ncncc2-c2ccc3c(c2)OCO3)cc1 > 46 µM
Cc1noc(C)c1-c1nc(Nc2ccc(F)cc2)c2ccccc2n1 > 46 µM
COc1ccc(CNc2ccnc(-c3ccccc3OC)n2)c(OC)c1 > 46 µM
Cn1c(=O)c(-c2ccc(F)cc2)nc2cnc(N3CCOCC3)nc21 > 9.22 µM
O=c1c(CCc2ccccc2)nc2cnc(N3CCOCC3)nc2n1CCc1ccccc1 > 9.22 µM
N#Cc1ccccc1-c1ccc2ncnc(NC3CC3)c2c1 > 46 µM
COc1cccc(Cn2c(=O)c(-c3cccs3)nc3cncnc32)c1 > 9.22 µM
O=c1c(-c2ccc(F)cc2)nc2cncnc2n1-c1ccccc1 > 9.22 µM
O=c1c(-c2ccc(Cl)cc2)nc2cnc(Nc3ccccc3)nc2n1C[C@H]1CCCO1 > 9.22 µM
CN(C)Cc1ccccc1-c1nc(NC2CC2)c2ccccc2n1 > 46 µM
CCNc1ncc2nc(-c3ccccc3)c(=O)n(CCOC)c2n1 > 9.22 µM
CN(Cc1ccco1)c1ncnc2ccc(-c3ccccc3C#N)cc12 > 46 µM
CCNc1ncc2nc(-c3ccc(F)cc3)c(=O)n(C[C@H]3CCCO3)c2n1 > 9.22 µM
Cc1cnc(CNc2nc(-c3ccccc3C(F)(F)F)nc3ccccc23)cn1 > 46 µM
CS(=O)(=O)Nc1cccc(-c2nccc(Nc3ccc(F)cc3)n2)c1 > 46 µM
CCNc1ncc2nc(-c3cc(F)cc(F)c3)c(=O)n(CCc3ccccc3)c2n1 > 9.22 µM
COc1cccc(-c2cc(NCc3ccccc3)ncn2)c1 > 46 µM
COc1ccc(-c2nc3cnc(OC)nc3n(CCC#N)c2=O)cc1 > 9.22 µM
N#Cc1cccc(-c2nccc(NCc3cccs3)n2)c1 > 46 µM
CN(C)c1ccc(-c2cncnc2N(C)Cc2ccco2)cc1 > 46 µM

Target: Glucocorticoid receptor (Homo sapiens) (UniProt P04150)
Assay: GR-EFC Redistribution (AID 451)
Conditions: CHO-K1 GR-EFC translocation, beta-gal luminescence, 2 h
Summary of the method: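 CHO-K1 cells stably expressing nuclear-localized β-gal enzyme acceptor and GR fused C-terminally to the enzyme donor fragment; ligand-driven nuclear translocation restores β-gal by complementation. Compounds titrated up to 46 uM final, 2 h at 37 °C; luminescence read.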

Potency, inactive:
CCNc1ncc2nc(-c3cn(C)c4ccccc34)c(=O)n(Cc3ccc(F)cc3)c2n1 > 46 µM
COc1cccc(-c2nccc(NCc3cccnc3)n2)c1 > 46 µM
CN(C)c1ncc2nc(-c3cccs3)c(=O)n(-c3ccccc3)c2n1 > 46 µM
COc1ncc2nc(-c3cccs3)c(=O)n(Cc3ccc(F)cc3)c2n1 > 46 µM
COc1cccc(Cn2c(=O)cnc3cnc(OC)nc32)c1 > 46 µM
COCCn1c(=O)c(-c2cccs2)nc2cnc(OC)nc21 > 46 µM
COc1cccc(Cn2c(=O)cnc3cnc(OCc4ccccc4)nc32)c1 > 46 µM
Cc1cnc(CNc2ncnc3ccc(-c4ccc5c(c4)OCO5)cc23)cn1 > 46 µM
CNc1nc(-c2c(C)noc2C)nc2ccccc12 > 46 µM
N#Cc1cccc(-c2nccc(NCc3ccccc3)n2)c1 > 46 µM
COc1ccccc1CNc1cc(-c2ccccc2C(F)(F)F)ncn1 > 46 µM
COc1cccc(Cn2c(=O)c(-c3cccs3)nc3cnc(OCc4ccccc4)nc32)c1 > 46 µM
c1ccc(CNc2ncncc2-c2ccc3c(c2)OCO3)cc1 > 46 µM
Cc1noc(C)c1-c1nc(Nc2ccc(F)cc2)c2ccccc2n1 > 46 µM
COc1ccc(CNc2ccnc(-c3ccccc3OC)n2)c(OC)c1 > 46 µM
Cn1c(=O)c(-c2ccc(F)cc2)nc2cnc(N3CCOCC3)nc21 > 46 µM
O=c1c(CCc2ccccc2)nc2cnc(N3CCOCC3)nc2n1CCc1ccccc1 > 46 µM
N#Cc1ccccc1-c1ccc2ncnc(NC3CC3)c2c1 > 46 µM
COc1cccc(Cn2c(=O)c(-c3cccs3)nc3cncnc32)c1 > 46 µM
O=c1c(-c2ccc(F)cc2)nc2cncnc2n1-c1ccccc1 > 46 µM
O=c1c(-c2ccc(Cl)cc2)nc2cnc(Nc3ccccc3)nc2n1C[C@H]1CCCO1 > 46 µM
COc1ccccc1-c1cncnc1NCc1cnc(C)cn1 > 46 µM
CN(C)Cc1ccccc1-c1nc(NC2CC2)c2ccccc2n1 > 46 µM
CCNc1ncc2nc(-c3ccccc3)c(=O)n(CCOC)c2n1 > 46 µM
CN(Cc1ccco1)c1ncnc2ccc(-c3ccccc3C#N)cc12 > 46 µM
CCNc1ncc2nc(-c3ccc(F)cc3)c(=O)n(C[C@H]3CCCO3)c2n1 > 46 µM
Cc1cnc(CNc2nc(-c3ccccc3C(F)(F)F)nc3ccccc23)cn1 > 46 µM
CS(=O)(=O)Nc1cccc(-c2nccc(Nc3ccc(F)cc3)n2)c1 > 46 µM
CCNc1ncc2nc(-c3cc(F)cc(F)c3)c(=O)n(CCc3ccccc3)c2n1 > 46 µM
COc1cccc(-c2cc(NCc3ccccc3)ncn2)c1 > 46 µM
c1ccc(CNc2ncncc2-c2cccnc2)cc1 > 46 µM
COc1ccc(-c2nc3cnc(OC)nc3n(CCC#N)c2=O)cc1 > 46 µM
N#Cc1cccc(-c2nccc(NCc3cccs3)n2)c1 > 46 µM
Cc1ccccc1-c1cncnc1NCc1cccnc1 > 46 µM
COc1ccc(Oc2ncc3nc(-c4cn(C)c5ccccc45)c(=O)n(C)c3n2)cc1 > 46 µM
CN(C)c1ccc(-c2cncnc2N(C)Cc2ccco2)cc1 > 46 µM
COc1ncc2nc(-c3cn(C)c4ccccc34)c(=O)n(CCC#N)c2n1 > 46 µM
